Structures are written as SMILES. Active and inactive are the calls of the source. How the source made its calls: active means hit-call score of the fitted dose curve at least 0.9, where 1 is the maximum; inactive means score below 0.9.

In PubChem BioAssay (EPA / NIEHS) one finds outcome and AC50 data, which are given here for 37 molecules.

Chain of Heat shock factor protein 1 (Homo sapiens) (Q00613 whole entry, looked up): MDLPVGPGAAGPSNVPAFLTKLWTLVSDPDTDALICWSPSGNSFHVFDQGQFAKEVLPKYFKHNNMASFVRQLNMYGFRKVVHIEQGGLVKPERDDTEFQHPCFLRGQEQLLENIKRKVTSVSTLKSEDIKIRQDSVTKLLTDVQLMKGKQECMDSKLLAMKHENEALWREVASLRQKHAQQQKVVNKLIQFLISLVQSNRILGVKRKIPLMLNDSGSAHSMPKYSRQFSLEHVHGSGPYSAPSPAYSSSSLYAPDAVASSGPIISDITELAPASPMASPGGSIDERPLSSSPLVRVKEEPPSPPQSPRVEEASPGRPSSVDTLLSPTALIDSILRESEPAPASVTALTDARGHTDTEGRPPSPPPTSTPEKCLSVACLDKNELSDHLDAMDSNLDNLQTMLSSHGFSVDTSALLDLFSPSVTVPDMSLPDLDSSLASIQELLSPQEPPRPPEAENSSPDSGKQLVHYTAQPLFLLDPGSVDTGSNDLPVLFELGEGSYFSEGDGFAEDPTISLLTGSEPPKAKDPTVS

The target of this assay is Heat shock factor protein 1 (Homo sapiens) (UniProt Q00613). In words: ATG_HSE_CIS: Attagene CIS-FACTORIAL HepG2 Assay for human Heat Shock Transcription Factor 1 (HSE) (AID 2282953). The conditions noted are these: HepG2 HSE cis-reporter, Attagene RNA transcription; actives raise or lower the signal. Put shortly:
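Endogenous transcription factor activity in transiently transfected HepG2, read as reporter mRNA by RT-PCR with fluorescent capillary electrophoresis after 24 h. Gain or loss of signal fitted versus DMSO baseline.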
Turning to `C=CC(=O)NC(C)(C)CS(=O)(=O)O`, the molecule was classed as inactive.

`O=C1CCCC(=O)O1`: the call was inactive.

Take `Cc1c(C)c([N+](=O)[O-])c(C(C)(C)C)c([N+](=O)[O-])c1C`: the result was inactive.

Take `CCOc1ccc(N)c([N+](=O)[O-])c1`: the outcome was inactive.

On to `COC=O`, for which the molecule was classed as inactive.

Turning to `C[C@]12C=CC(=O)C=C1CC[C@@H]1[C@@H]2[C@@H](O)C[C@@]2(C)[C@H]1CC[C@]2(O)C(=O)CO`, the outcome was inactive.

Consider `CCC(C)OC(=O)c1ccc(O)cc1` (configuration not stated), for which the molecule was classed as inactive.

`CC1=CC[C@H]2C[C@@H]1C2(C)C`: the outcome was inactive.

For `N#[N+]c1ccc2c(S(=O)(=O)[O-])cccc2c1O`, the molecule was called inactive.

With `Cc1cc(C)c(C)c(O)c1`, the molecule was classed as inactive.

Take `CCCCCCC1(C)CCC(=O)O1` (configuration not stated): the result was inactive.

In the case of `Cc1cccc(C(=O)O)c1`, the call was inactive.

For the molecule `C=CC(C)(CCC=C(C)C)OC(=O)CC(C)C` (configuration not stated), the AC50 was 155 µM (active).

Consider `CC/C=C\CCOC(=O)CCCCC`, for which the call was inactive.

Take `O=S1(=O)OC(c2ccc(O)cc2)(c2ccc(O)cc2)c2ccccc21`: the result was inactive.

As for `O=C1C(N(CO)C(=O)NCO)N(CO)C(=O)N1CO` (configuration not stated), the molecule was classed as inactive.

On to `CC(CC=O)c1ccccc1` (configuration not stated), for which the molecule was called inactive.

With `CC(C)CCCC(C)CC=O` (configuration not stated), the molecule was called inactive.

For `CCN(Cc1cccc(S(=O)(=O)O)c1)c1ccc(C(=C2C=CC(=[N+](CC)Cc3cccc(S(=O)(=O)[O-])c3)C=C2)c2ccccc2)cc1`, the AC50 is 83 µM (active).

In the case of `CCO[Si](CCCN=C=O)(OCC)OCC`, the result was inactive.

In the case of `O=S(=O)(Oc1ccc(Cl)cc1Cl)c1ccccc1`, the result was inactive.

Turning to `Cc1ccc(C(C)(C)C)cc1`, the molecule was called inactive.

As for `CC1=CC[C@H](C(C)C)C=C1`, the outcome was inactive.

On to `CC(C)=CCC[C@H](C)CCO`, for which the molecule was classed as inactive.

As to `COC(=O)c1c(C)cc(O)c(C)c1O`, the call was inactive.

`CCC(C)(C)C1CCCCC1OC(C)=O` (configuration not stated): the call was inactive.

With `N#CCc1ccc(Cl)cc1Cl`, the molecule was called inactive.

For `O=CN1CCCCC1`, the molecule was classed as inactive.

As for `CCN(CC#N)c1cccc(C)c1`, the call was inactive.

With `CC(=O)OCc1ccco1`, the result was inactive.

On to `CC(C)(C)C(=O)CCc1ccc(Cl)cc1`, for which the result was inactive.

Take `NC(=O)OCC(COC(N)=O)c1ccccc1`: the result was inactive.

Consider `C1=Cc2ccccc2C1`, for which the result was inactive.

`CCCCC/C=C\C/C=C\CCCCCCCC(=O)OC`: the AC50 was 153 µM (active).

With `O=C1CCC(=O)N1Cl`, the molecule was called inactive.

As for `C=C(C)[C@H]1CC=C(C)CC1`, the call was inactive.

As to `N[C@H]1C(O)O[C@H](CO)[C@H](O)[C@@H]1O` (some centres not stated), the molecule was called inactive.

For orientation: AC50 means the concentration at which the activity in the assay is half-maximal.
